Data published in PubChem BioAssay (EPA / NIEHS).
Where “and” joins values, the source holds several entries; their conditions need not be identical. Equal values may be shown once. Records with an inconclusive call do not appear. Some compounds were tested as several samples or in several runs, with calls that do not always agree. Calls of active or inactive are those of the source. Rule for the calls: active = hit-call score of the fitted dose curve at least 0.9, where 1 is the maximum; inconclusive = response in the unintended direction; inactive = score below 0.9.

Columns and labels:
[1] = target: human Phosphodiesterase 4A1 (PDE4A1), PDE4A (gene 5141) (UniProt P27815); experiment: NVS_ENZ_hPDE4A1: NovaScreen (NVS) Enzymatic Assay for human Phosphodiesterase 4A1 (PDE4A1) (AID 2283191)
Chain of human Phosphodiesterase 4A1 (PDE4A1), PDE4A (gene 5141) (P27815 whole entry, looked up): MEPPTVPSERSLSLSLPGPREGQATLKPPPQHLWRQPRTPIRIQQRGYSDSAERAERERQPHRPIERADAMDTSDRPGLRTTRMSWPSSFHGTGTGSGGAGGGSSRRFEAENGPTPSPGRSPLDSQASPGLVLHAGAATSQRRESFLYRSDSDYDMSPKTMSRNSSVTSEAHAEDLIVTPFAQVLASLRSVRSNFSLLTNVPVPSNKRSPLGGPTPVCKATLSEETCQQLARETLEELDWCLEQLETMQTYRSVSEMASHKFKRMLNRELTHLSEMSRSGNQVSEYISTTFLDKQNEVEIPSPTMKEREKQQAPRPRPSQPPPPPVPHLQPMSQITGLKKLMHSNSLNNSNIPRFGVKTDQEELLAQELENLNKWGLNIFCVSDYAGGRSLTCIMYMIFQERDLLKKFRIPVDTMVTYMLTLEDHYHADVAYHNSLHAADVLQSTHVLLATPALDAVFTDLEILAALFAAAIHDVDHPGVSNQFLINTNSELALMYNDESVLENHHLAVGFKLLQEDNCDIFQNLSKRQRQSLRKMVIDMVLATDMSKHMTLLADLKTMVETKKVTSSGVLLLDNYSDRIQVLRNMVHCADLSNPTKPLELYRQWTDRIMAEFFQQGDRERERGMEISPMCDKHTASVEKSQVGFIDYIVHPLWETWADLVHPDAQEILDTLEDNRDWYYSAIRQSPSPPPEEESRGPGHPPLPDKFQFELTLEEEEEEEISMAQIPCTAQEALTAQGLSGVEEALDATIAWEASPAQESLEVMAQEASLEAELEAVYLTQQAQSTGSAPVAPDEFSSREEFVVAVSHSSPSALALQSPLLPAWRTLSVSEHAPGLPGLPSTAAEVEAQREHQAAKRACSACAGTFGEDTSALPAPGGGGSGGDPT
Summary of the method: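 Fluorescent substrate turnover by recombinant PDE4A1 read after 1 h by mobility-shift separation. Primary duplicate screen at 25 uM; hits retested in concentration series with a 50 uM maximum, relative to DMSO.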

[2] = target: human Phosphodiesterase 5 (PDE5), PDE5A (gene 8654) (UniProt O76074); experiment: NVS_ENZ_hPDE5: NovaScreen (NVS) Enzymatic Assay for human Phosphodiesterase 5 (PDE5) (AID 2283194)
Summary of the method: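 Screening began in duplicate at 25 uM, with actives taken into concentration-response. Enzyme activity of recombinant PDE5 toward its substrate was measured at 1 h by fluorescence mobility-shift detection, relative to DMSO controls.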

[3] = target: human Phosphodiesterase 10 (PDE10), PDE10A (gene 10846) (UniProt Q9Y233); experiment: NVS_ENZ_hPDE10: NovaScreen (NVS) Enzymatic Assay for human Phosphodiesterase 10 (PDE10) (AID 2283195)
Summary of the method: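 Readout is fluorescence intensity following electrophoretic mobility-shift separation, 1 h after dosing of isolated PDE10A protein. Hits meeting a preset threshold at 25 uM went to concentration series (max 50 uM), analysed relative to DMSO.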

[4] = target: Serine/threonine-protein phosphatase PP1-alpha catalytic subunit (Homo sapiens) (UniProt P62136); experiment: NVS_ENZ_hPPP1CA: NovaScreen (NVS) Enzymatic Assay for human Protein Phosphatase 1 Aatalytic subunit Alpha (PPP1CA) (AID 2283200)
Summary of the method: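 Chemicals were first screened in duplicate at 25 uM, and those passing threshold (e.g. 30% inhibition) were run as concentration series to 50 uM. Cell-free recombinant protein, 1.33 h read, fluorescent substrate/product mobility-shift detection, normalised to DMSO.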

[5] = target: human Protein Tyrosine Phosphatase Non-receptor Type 1 (PTPN1), PTPN1 (gene 5770) (UniProt P18031); experiment: NVS_ENZ_hPTPN1: NovaScreen (NVS) Enzymatic Assay for human Protein Tyrosine Phosphatase Non-receptor Type 1 (PTPN1) (AID 2283201)
Chain of human Protein Tyrosine Phosphatase Non-receptor Type 1 (PTPN1), PTPN1 (gene 5770) (P18031 whole entry, looked up): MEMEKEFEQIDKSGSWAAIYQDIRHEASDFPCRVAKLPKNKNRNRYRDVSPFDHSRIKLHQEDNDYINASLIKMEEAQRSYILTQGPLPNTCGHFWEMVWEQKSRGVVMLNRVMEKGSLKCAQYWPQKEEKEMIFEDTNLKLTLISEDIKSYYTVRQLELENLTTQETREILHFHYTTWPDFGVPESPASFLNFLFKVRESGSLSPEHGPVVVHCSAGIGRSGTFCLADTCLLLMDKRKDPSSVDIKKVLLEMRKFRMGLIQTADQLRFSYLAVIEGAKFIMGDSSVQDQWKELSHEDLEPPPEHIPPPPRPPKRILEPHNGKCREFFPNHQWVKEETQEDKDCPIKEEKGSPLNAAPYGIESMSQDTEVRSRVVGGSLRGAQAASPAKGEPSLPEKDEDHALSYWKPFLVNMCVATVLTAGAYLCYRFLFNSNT
Summary of the method: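 Chemicals were first tested in duplicate at 25 uM, and those passing threshold went on to singleton concentration series topping at 50 uM. Recombinant enzyme, specific substrate, product separated by mobility shift, fluorescence read at 1.33 h; activity loss relative to DMSO.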

[6] = target: Tyrosine-protein phosphatase non-receptor type 11 (Homo sapiens) (UniProt Q06124); experiment: NVS_ENZ_hPTPN11: NovaScreen (NVS) Enzymatic Assay for human Protein Tyrosine Phosphatase Non-receptor Type 11 (PTPN11) (AID 2283202)
Chain of Tyrosine-protein phosphatase non-receptor type 11 (Homo sapiens) (Q06124 whole entry, looked up): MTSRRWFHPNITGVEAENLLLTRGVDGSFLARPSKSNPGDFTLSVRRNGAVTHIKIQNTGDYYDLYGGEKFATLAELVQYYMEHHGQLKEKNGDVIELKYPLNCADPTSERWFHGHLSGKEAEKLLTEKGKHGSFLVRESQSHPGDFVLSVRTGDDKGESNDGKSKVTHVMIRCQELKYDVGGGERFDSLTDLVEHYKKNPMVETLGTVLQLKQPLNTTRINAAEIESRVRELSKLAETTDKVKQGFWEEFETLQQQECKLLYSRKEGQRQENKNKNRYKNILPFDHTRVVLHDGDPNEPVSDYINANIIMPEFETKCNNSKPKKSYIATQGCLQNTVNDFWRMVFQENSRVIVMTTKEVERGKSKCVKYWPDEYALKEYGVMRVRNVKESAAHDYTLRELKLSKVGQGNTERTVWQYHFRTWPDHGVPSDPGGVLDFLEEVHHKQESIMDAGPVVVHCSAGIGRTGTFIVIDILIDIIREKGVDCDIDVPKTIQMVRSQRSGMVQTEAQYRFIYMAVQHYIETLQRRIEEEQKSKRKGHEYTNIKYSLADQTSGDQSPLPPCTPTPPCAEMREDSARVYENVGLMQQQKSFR
Summary of the method: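 Compounds first tested in duplicate at 25 uM; those reaching ~30% inhibition rerun in singleton concentration-response, top 50 uM. Phosphatase activity measured after 0.5 h by fluorescence with mobility-shift separation, relative to DMSO.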

[7] = target: Tyrosine-protein phosphatase non-receptor type 12 (Homo sapiens) (UniProt Q05209); experiment: NVS_ENZ_hPTPN12: NovaScreen (NVS) Enzymatic Assay for human Protein Tyrosine Phosphatase Non-receptor Type 12 (PTPN12) (AID 2283204)
Chain of Tyrosine-protein phosphatase non-receptor type 12 (Homo sapiens) (Q05209 whole entry, looked up): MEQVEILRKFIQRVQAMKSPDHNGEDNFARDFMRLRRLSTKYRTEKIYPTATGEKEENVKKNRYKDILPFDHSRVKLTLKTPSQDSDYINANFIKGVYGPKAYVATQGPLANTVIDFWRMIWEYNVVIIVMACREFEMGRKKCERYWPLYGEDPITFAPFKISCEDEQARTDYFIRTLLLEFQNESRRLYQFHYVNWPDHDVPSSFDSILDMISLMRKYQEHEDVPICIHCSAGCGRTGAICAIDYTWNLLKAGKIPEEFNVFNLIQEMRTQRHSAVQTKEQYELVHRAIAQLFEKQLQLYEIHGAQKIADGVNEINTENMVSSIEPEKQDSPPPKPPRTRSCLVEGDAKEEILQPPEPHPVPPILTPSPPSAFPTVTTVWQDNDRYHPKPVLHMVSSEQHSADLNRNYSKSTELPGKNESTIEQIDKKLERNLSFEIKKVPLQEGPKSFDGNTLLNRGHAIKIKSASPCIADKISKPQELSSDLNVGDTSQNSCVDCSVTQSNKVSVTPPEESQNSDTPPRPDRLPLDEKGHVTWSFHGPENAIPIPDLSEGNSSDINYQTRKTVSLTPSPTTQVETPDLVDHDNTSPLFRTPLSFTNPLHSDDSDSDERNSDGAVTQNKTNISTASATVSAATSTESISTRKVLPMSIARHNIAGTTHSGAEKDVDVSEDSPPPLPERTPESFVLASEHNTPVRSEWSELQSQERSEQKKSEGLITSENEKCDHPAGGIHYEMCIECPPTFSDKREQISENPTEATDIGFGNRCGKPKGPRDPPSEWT
Summary of the method: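 Single-concentration duplicates (25 uM) preceded singleton concentration-response up to 50 uM for chemicals passing threshold. Cell-free recombinant PTPN12 activity was read 1.33 h after dosing via fluorescence after mobility-shift separation; loss of signal versus DMSO.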

[8] = target: Tyrosine-protein phosphatase non-receptor type 13 (Homo sapiens) (UniProt Q12923); experiment: NVS_ENZ_hPTPN13: NovaScreen (NVS) Enzymatic Assay for human Protein Tyrosine Phosphatase Non-receptor Type 13 (PTPN13) (AID 2283205)
Summary of the method: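 Screened first at a single 25 uM in duplicate; compounds passing the threshold (e.g. 30% inhibition) were rerun in concentration series, top 50 uM. Recombinant enzyme, fluorescent substrate, mobility-shift separation, 0.5 h read. Data fitted as inhibition relative to DMSO.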

[9] = target: human Protein Tyrosine Phosphatase Non-receptor Type 4 (PTPN4), PTPN4 (gene 5775) (UniProt P29074); experiment: NVS_ENZ_hPTPN4: NovaScreen (NVS) Enzymatic Assay for human Protein Tyrosine Phosphatase Non-receptor Type 4 (PTPN4) (AID 2283208)
Chain of human Protein Tyrosine Phosphatase Non-receptor Type 4 (PTPN4), PTPN4 (gene 5775) (P29074 whole entry, looked up): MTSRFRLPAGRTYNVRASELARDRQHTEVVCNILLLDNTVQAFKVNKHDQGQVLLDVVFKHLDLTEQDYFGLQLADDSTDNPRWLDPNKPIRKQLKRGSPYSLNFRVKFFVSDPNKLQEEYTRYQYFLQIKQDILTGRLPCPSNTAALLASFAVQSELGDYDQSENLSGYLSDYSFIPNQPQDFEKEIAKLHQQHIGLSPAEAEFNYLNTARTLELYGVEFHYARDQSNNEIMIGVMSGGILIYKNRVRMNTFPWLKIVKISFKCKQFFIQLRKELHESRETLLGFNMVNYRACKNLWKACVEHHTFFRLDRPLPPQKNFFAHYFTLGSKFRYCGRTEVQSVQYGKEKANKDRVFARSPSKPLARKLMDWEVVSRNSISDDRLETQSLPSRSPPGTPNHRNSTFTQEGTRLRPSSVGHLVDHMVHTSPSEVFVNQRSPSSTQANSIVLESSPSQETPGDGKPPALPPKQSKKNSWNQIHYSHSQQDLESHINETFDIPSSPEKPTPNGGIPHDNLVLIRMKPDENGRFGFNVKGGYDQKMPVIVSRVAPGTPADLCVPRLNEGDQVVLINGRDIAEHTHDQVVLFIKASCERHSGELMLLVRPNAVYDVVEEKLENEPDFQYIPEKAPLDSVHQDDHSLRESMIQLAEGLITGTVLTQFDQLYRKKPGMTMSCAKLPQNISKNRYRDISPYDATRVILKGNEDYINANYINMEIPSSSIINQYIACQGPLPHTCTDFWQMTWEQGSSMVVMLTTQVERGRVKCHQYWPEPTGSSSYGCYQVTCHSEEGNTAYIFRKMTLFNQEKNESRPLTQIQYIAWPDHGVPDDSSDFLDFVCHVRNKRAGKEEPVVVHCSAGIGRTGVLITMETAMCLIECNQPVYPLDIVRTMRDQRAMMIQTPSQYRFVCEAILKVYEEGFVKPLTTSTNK
Summary of the method: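 Screened in duplicate at 25 uM, with hits then titrated to a top concentration of 50 uM. Recombinant Sf9-derived PTPN4 turnover was read by fluorescence with electrophoretic separation, 1.33 h after compound addition. DMSO served as baseline.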

[10] = target: human Protein Tyrosine Phosphatase Non-receptor Type 9 (PTPN9), PTPN9 (gene 5780) (UniProt P43378); experiment: NVS_ENZ_hPTPN9: NovaScreen (NVS) Enzymatic Assay for human Protein Tyrosine Phosphatase Non-receptor Type 9 (PTPN9) (AID 2283209)
Chain of human Protein Tyrosine Phosphatase Non-receptor Type 9 (PTPN9), PTPN9 (gene 5780) (P43378 whole entry, looked up): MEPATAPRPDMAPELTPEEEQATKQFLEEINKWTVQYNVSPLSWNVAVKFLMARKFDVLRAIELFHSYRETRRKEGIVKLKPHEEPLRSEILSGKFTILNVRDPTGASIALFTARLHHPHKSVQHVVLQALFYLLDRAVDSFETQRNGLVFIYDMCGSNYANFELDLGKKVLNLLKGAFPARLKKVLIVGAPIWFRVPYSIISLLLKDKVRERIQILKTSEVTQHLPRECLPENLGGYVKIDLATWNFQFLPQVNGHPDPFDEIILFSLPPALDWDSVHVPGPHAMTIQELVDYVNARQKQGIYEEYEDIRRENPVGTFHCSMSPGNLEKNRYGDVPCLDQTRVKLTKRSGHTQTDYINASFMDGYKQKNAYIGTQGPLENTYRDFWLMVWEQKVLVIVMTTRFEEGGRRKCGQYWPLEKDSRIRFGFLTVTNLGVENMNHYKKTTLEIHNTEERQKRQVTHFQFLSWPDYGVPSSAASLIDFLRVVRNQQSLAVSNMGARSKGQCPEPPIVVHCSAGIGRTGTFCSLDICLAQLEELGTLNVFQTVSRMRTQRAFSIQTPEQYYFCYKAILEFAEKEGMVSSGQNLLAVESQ
Summary of the method: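 Sf9-expressed enzyme in a cell-free assay, fluorescence read 1.33 h after dosing with mobility-shift separation of substrate and product. Tested at 25 uM in duplicate, then up to 50 uM; signal loss versus DMSO.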

[11] = target: human Protein Tyrosine Phosphatase Receptor Type F (PTPRF), PTPRF (gene 5792) (UniProt P10586); experiment: NVS_ENZ_hPTPRF: NovaScreen (NVS) Enzymatic Assay for human Protein Tyrosine Phosphatase Receptor Type F (PTPRF) (AID 2283213)
Summary of the method: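 Cell-free fluorescence enzyme assay with recombinant protein and substrate; product separated by electrophoretic mobility shift. Read 1 h after dosing, single 25 uM duplicate screen, then concentration-response up to 50 uM; loss of signal vs DMSO.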

[12] = target: human Protein Tyrosine Phosphatase Receptor Type M (PTPRM), PTPRM (gene 5797) (UniProt P28827); experiment: NVS_ENZ_hPTPRM: NovaScreen (NVS) Enzymatic Assay for human Protein Tyrosine Phosphatase Receptor Type M (PTPRM) (AID 2283215)
Summary of the method: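 Read-out is fluorescence after electrophoretic separation of substrate and product, taken 1.33 h post-dosing with recombinant enzyme. Compounds screened at 25 uM in duplicate, then concentration series for actives; activity as signal loss relative to DMSO.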

[13] = target: cAMP-dependent protein kinase catalytic subunit alpha (Homo sapiens) (UniProt P17612); experiment: NVS_ENZ_hPKA: NovaScreen (NVS) Enzymatic Assay for human Protein Kinase A (PKA) (AID 2283192)
Summary of the method: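 Cell-free kinase activity read by fluorescence after mobility-shift separation of substrate and product, 1 h post-dosing. Single-concentration duplicate screen (25 uM) preceded singleton concentration series (top 50 uM); loss of signal versus DMSO.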

[14] = target: human Phosphoinositide 3-kinase alpha (PI3Ka), PIK3CA (gene 5290) (UniProt P42336); experiment: NVS_ENZ_hPI3Ka: NovaScreen (NVS) Enzymatic Assay for human Phosphoinositide 3-kinase alpha (PI3Ka) (AID 2283196)
Summary of the method: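 Recombinant human PI3Kα with fluorescent substrate, 1 h, product separated by electrophoretic mobility shift; 25 uM duplicate screen, hits (e.g., 30% inhibition) retested singly up to 50 uM; loss of signal vs DMSO.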

[15] = target: Tyrosine-protein phosphatase non-receptor type 14 (Homo sapiens) (UniProt Q15678); experiment: NVS_ENZ_hPTPN14: NovaScreen (NVS) Enzymatic Assay for human Protein Tyrosine Phosphatase Non-receptor Type 14 (PTPN14) (AID 2283206)
Summary of the method: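 Fluorescent substrate turnover by recombinant human PTPN14 was measured 0.5 h after compound addition, with substrate and product separated by mobility shift. Single-point screening at 25 uM, then concentration-response up to 50 uM for chemicals meeting threshold (e.g., 30% inhibition).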

[16] = target: human Protein Tyrosine Phosphatase Non-receptor Type 6 (PTPN6), PTPN6 (gene 5777) (UniProt P29350); experiment: NVS_ENZ_hPTPN6: NovaScreen (NVS) Enzymatic Assay for human Protein Tyrosine Phosphatase Non-receptor Type 6 (PTPN6) (AID 2283210)
Chain of human Protein Tyrosine Phosphatase Non-receptor Type 6 (PTPN6), PTPN6 (gene 5777) (P29350 whole entry, looked up): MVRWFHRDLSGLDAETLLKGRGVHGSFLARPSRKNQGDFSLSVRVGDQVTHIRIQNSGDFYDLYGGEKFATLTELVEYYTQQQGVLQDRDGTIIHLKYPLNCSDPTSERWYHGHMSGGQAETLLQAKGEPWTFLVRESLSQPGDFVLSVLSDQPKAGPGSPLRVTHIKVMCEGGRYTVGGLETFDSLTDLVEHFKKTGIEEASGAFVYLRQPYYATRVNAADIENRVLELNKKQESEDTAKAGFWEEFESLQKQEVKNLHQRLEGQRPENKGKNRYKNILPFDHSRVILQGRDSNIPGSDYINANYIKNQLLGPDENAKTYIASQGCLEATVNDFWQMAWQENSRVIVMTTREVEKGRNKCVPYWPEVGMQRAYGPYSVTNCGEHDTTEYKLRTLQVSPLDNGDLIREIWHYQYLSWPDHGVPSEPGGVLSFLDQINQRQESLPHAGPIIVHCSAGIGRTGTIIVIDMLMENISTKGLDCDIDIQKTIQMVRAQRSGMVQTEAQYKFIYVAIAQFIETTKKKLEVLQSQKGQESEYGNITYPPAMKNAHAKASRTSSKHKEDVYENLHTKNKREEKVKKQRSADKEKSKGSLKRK
Summary of the method: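 Recombinant human PTPN6 from SF9 cells, enzyme activity followed by fluorescence after mobility-shift separation of substrate and product at 1.33 h. Chemicals first tested at a single 25 uM in duplicate, then confirmed across concentration series; loss of signal relative to DMSO.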

[17] = target: human Protein Tyrosine Phosphatase Receptor Type B (PTPRB), PTPRB (gene 5787) (UniProt P23467); experiment: NVS_ENZ_hPTPRB: NovaScreen (NVS) Enzymatic Assay for human Protein Tyrosine Phosphatase Receptor Type B (PTPRB) (AID 2283211)
Summary of the method: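 Recombinant human PTPRB with a fluorescent substrate, product separated by electrophoretic mobility shift; read 1 h after dosing. Primary screen in duplicate at 25 uM; actives then retested in concentration series; loss of signal versus DMSO.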

[18] = target: human Rho Associated Coiled-coil Containing Protein Kinase 1 (ROCK1), ROCK1 (gene 6093) (UniProt Q13464); experiment: NVS_ENZ_hROCK1: NovaScreen (NVS) Enzymatic Assay for human Rho Associated Coiled-coil Containing Protein Kinase 1 (ROCK1) (AID 2283214)
Summary of the method: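 Compounds first run in duplicate at 25 uM against recombinant human ROCK1, then followed in concentration series. Kinase activity was read 1 h post-dosing by fluorescence with mobility-shift separation, as signal loss relative to DMSO.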

[19] = target: human Matrix Metalloproteinase-9 (MMP9), MMP9 (gene 4318) (UniProt P14780); experiment: NVS_ENZ_hMMP9: NovaScreen (NVS) Enzymatic Assay for human Matrix Metalloproteinase-9 (MMP9) (AID 2283190);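 note: cell-free recombinant MMP9 protease activity read by fluorescent substrate signal; active means inhibition seen as loss of fluorescence signal versus DMSO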
Summary of the method: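 Cell-free recombinant MMP9 enzyme activity measured by fluorescence intensity 1 h after dosing. Primary screen in duplicate at 25 uM, actives followed in concentration series; loss of signal relative to DMSO.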

[20] = target: human Protein Phosphatase, Mg2+/Mn2+ Dependent 1A (PPM1A), PPM1A (gene 5494) (UniProt P35813); experiment: NVS_ENZ_hPPM1A: NovaScreen (NVS) Enzymatic Assay for human Protein Phosphatase, Mg2+/Mn2+ Dependent 1A (PPM1A) (AID 2283198)
Summary of the method: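 Primary screen in duplicate at 25 uM, with actives then titrated to a maximum of 50 uM. Recombinant PPM1A dephosphorylation of fluorescent substrate measured at 1 h, with substrate and product separated by mobility shift; inhibition fitted against DMSO.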

Measured: AC50

O=C(O)C1(C(=O)Nc2ccc(Cl)cc2Cl)CC1
inactive: [11]
active: [1] 24.2 µM | [2] 13 µM | [3] 34.9 µM | [4] 19.7 µM | [5] 3.82 µM | [6] 6.94 µM | [7] 25 µM | [8] 3.91 µM | [9] 3.23 µM | [10] 4.28 µM | [12] 12.4 µM

S=C(S)NCCNC(=S)S.[Mn+2].[S-]C([S-])=NCCN=C([S-])[S-].[Zn+2]
active: [1] 3.82 µM and 3.7 µM and 10.6 µM | [13] 20.5 µM | [2] 12.5 µM and 14.2 µM | [3] 2.41 µM and 17.6 µM | [14] 6.63 µM and 14.6 µM | [5] 830 nM and 1.81 µM | [6] 463 nM and 603 nM | [7] 486 nM and 1.35 µM | [8] 3.5 µM and 7.66 µM and 4.12 µM | [15] 25 µM | [9] 183 nM and 38.9 nM | [10] 419 nM and 26.1 nM | [16] 3.57 µM and 30.5 µM | [17] 22.4 nM and 4.12 µM | [11] 1.38 µM and 1.98 µM
inactive: [2] | [14] | [11] | [18]

CC(=O)S[C@@H]1CC2=CC(=O)CC[C@]2(C)[C@H]2CC[C@@]3(C)[C@@H](CC[C@@]34CCC(=O)O4)[C@H]12
active: [3] 14.4 µM

COC(=O)c1ccccc1S(=O)(=O)NC(=O)Nc1nc(OC(F)F)cc(OC(F)F)n1
inactive: [13] | [17]

Oc1ccc(C(c2ccc(O)cc2)C(Cl)(Cl)Cl)cc1
inactive: [19] | [6]
active: [14] 29.1 µM | [12] 46.5 µM

CCC(C)OC(=O)N1CCCCC1CCO (centres undefined)
inactive: [3] | [9] | [10]

CCOC(=O)c1ccc(O)cc1
inactive: [2] | [20]

CCNc1nc(N)nc(Cl)n1
active: [1] 25 µM
inactive: [17]

c1ccc(Nc2ccccc2)cc1
inactive: [4] | [9]

CCCN(CCC)c1c([N+](=O)[O-])cc(C(F)(F)F)c(N)c1[N+](=O)[O-]
active: [10] 19.9 µM
inactive: [7] | [9] | [16] | [12]

N#CSCSc1nc2ccccc2s1
inactive: [14] | [11]
